PubChem BioAssay (NCI)
This is part of a sample that, as a whole, favours compounds with a hit. Of some 83,000 tested, about 20% had one in any assay.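 48-hour exposure, single concentration, 96-well plates; percent growth endpoint where 0 means no net growth. Active: below 10.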 Active and inactive are the calls of the source.

Legend:
Assay in all cases: NCI-60 one-dose screen, 48 h (100 = growth as untreated, 0 = no growth, -100 = all killed)
Details in all cases: 10 µM unless noted
NCI-H23 lung = test system: NCI-H23 lung
NCI-H226 lung = test system: NCI-H226 lung
NCI-H322M lung = test system: NCI-H322M lung
HOP-62 NSCLC = test system: HOP-62 NSCLC
NCI-H460 lung = test system: NCI-H460 lung
HOP-92 NSCLC = test system: HOP-92 NSCLC
NCI-H522 lung = test system: NCI-H522 lung
A549/ATCC NSCLC = test system: A549/ATCC NSCLC
786-0 renal = test system: 786-0 renal
COLO 205 colon = test system: COLO 205 colon

Measured: growth

Cc1cccc(C[C@H](NC(=O)Nc2ccc(Cl)cc2F)C(=O)N[C@@H]2C(=O)N3C[C@H](OC(=O)CCN(C)C)C[C@H]3C(=O)N3CCCC[C@H]3C(=O)N[C@@H](C)C(=O)N3C[C@H](C)C[C@H]3C(=O)O[C@H]2C)c1
inactive: NCI-H23 lung 34.4% | NCI-H226 lung 28% | NCI-H322M lung 59.2% | HOP-62 NSCLC 35% | NCI-H460 lung 13.6% | HOP-92 NSCLC 19.1% | NCI-H522 lung 24.6% | A549/ATCC NSCLC 25.4% | 786-0 renal 22.5%
active: COLO 205 colon 9.51%

O=C1CC(c2ccccc2)Cc2nc3ccc(Cl)cc3cc21 (stereo not given)
inactive: NCI-H23 lung 36.4% | NCI-H226 lung 20.8% | NCI-H322M lung 39.8% | HOP-62 NSCLC 35.9% | HOP-92 NSCLC 39.3% | A549/ATCC NSCLC 23.3% | 786-0 renal 37.6%
active: NCI-H460 lung 3.33% | NCI-H522 lung 3.02% | COLO 205 colon -31.7%

CC(C)(C)c1cc(C(=O)N2CCC(C(=O)NCCN)CC2)cc(C(C)(C)C)c1
inactive: NCI-H23 lung 104% | NCI-H226 lung 81.3% | NCI-H322M lung 93.6% | HOP-62 NSCLC 97.5% | NCI-H460 lung 100% | HOP-92 NSCLC 85.1% | NCI-H522 lung 66% | A549/ATCC NSCLC 81% | 786-0 renal 106% | COLO 205 colon 98.9%

CC(=O)OC[C@]12CC[C@@H]([C@@H](C)C(N)=O)[C@@H]1[C@H]1CC[C@@H]3[C@@]4(C)CC[C@H](OC(C)=O)C(C)(C)[C@@H]4CC[C@@]3(C)[C@]1(C)CC2
active: NCI-H23 lung -40.3% [100 µM] | NCI-H226 lung -58.5% [100 µM] | NCI-H322M lung -78.2% [100 µM] | HOP-62 NSCLC -73% [100 µM] | NCI-H460 lung -61.8% [100 µM] | HOP-92 NSCLC -83.1% [100 µM] | NCI-H522 lung -61.1% [100 µM] | A549/ATCC NSCLC 9.89% [100 µM] | 786-0 renal -74% [100 µM] | COLO 205 colon -53% [100 µM]

CSc1nc2c(c(=O)n1C)C1(C(=O)N(Cc3ccccc3)c3ccccc31)c1c(nc(SC)n(C)c1=O)N2
inactive: NCI-H23 lung 92.9% | NCI-H226 lung 74.3% | NCI-H322M lung 95.5% | HOP-62 NSCLC 84% | NCI-H460 lung 87.2% | HOP-92 NSCLC 93.2% | NCI-H522 lung 73.9% | A549/ATCC NSCLC 68.5% | 786-0 renal 113% | COLO 205 colon 105%

O=C(Nc1ccc(C(=O)/C=C/c2ccc(N3CCOCC3)cc2)cc1)Nc1ccc([N+](=O)[O-])cc1
inactive: NCI-H23 lung 83.4% | NCI-H226 lung 45% | NCI-H322M lung 63.1% | HOP-62 NSCLC 105% | NCI-H460 lung 67.9% | HOP-92 NSCLC 120% | NCI-H522 lung 84.1% | A549/ATCC NSCLC 81.3% | 786-0 renal 111% | COLO 205 colon 109%

COc1cc(OC)cc(C(=O)Nc2cc(-c3cccnc3)nc(NCCCN3CCOCC3)n2)c1
inactive: NCI-H23 lung 91.7% | NCI-H226 lung 85.7% | NCI-H322M lung 90.9% | HOP-62 NSCLC 87.8% | NCI-H460 lung 95.3% | HOP-92 NSCLC 67.7% | NCI-H522 lung 92% | A549/ATCC NSCLC 92.6% | 786-0 renal 84% | COLO 205 colon 94.3%

C=C(C)[C@@H]1CC[C@]2(COCCCN)CC[C@]3(C)[C@H](CC[C@@H]4[C@@](C)(CCCNCCCN)[C@H](C(=C)C)CC[C@]43C)[C@@H]12
active: NCI-H23 lung -53.5% [100 µM] | NCI-H226 lung -41.6% [100 µM] | NCI-H322M lung -76.2% [100 µM] | HOP-62 NSCLC -47.7% [100 µM] | NCI-H460 lung -74.7% [100 µM] | HOP-92 NSCLC -69.5% [100 µM] | NCI-H522 lung -49.8% [100 µM] | A549/ATCC NSCLC -55.7% [100 µM] | 786-0 renal -49.7% [100 µM] | COLO 205 colon -50.3% [100 µM]

CCCCCn1sc(=O)n(Cc2ccc(CNC(=O)OCc3ccc4cccc(O)c4n3)cc2)c1=O
inactive: NCI-H23 lung 25.1% | NCI-H226 lung 21.9% | NCI-H322M lung 41.8% | A549/ATCC NSCLC 20.6%
active: HOP-62 NSCLC -0.186% | NCI-H460 lung 6.42% | HOP-92 NSCLC -52.5% | NCI-H522 lung -49.1% | 786-0 renal -71% | COLO 205 colon -45.2%

Cc1ccccc1-n1nnc(C(=O)Nc2nc3ccc(F)cc3s2)c1C
inactive: NCI-H23 lung 55.7% | NCI-H226 lung 48.4% | NCI-H322M lung 71.2% | HOP-62 NSCLC 86% | NCI-H460 lung 65.7% | HOP-92 NSCLC 55.7% | NCI-H522 lung 66.4% | A549/ATCC NSCLC 64.5% | 786-0 renal 76.2% | COLO 205 colon 80.5%

C[n+]1c(-c2ccccc2)c2cc(N)ccc2c2ccccc21
inactive: NCI-H23 lung 27.5% | NCI-H226 lung 26.3% | NCI-H322M lung 70.8% | HOP-62 NSCLC 63.8% | NCI-H460 lung 28.4% | HOP-92 NSCLC 54.5% | A549/ATCC NSCLC 44.4% | 786-0 renal 55.3% | COLO 205 colon 16.7%
active: NCI-H522 lung -5.84%

CO[C@H]1CC[C@@]2(C)C(=CC[C@H]3[C@@H]4C[C@H](O)C[C@@]4(C)CC[C@@H]32)C1
inactive: NCI-H23 lung 67.8% | NCI-H226 lung 82.4% | NCI-H322M lung 91.3% | HOP-62 NSCLC 62.4% | NCI-H460 lung 42.9% | HOP-92 NSCLC 35.6% | NCI-H522 lung 71.6% | A549/ATCC NSCLC 81.9% | 786-0 renal 61.5% | COLO 205 colon 61.5%

NC1=NC(=O)NC1(c1ccccc1)c1ccccc1
inactive: NCI-H23 lung 91.9% | NCI-H226 lung 99% | NCI-H322M lung 99.2% | HOP-62 NSCLC 95.6% | NCI-H460 lung 108% | HOP-92 NSCLC 85.3% | NCI-H522 lung 95.1% | A549/ATCC NSCLC 93.3% | 786-0 renal 135% | COLO 205 colon 103%

NC(=O)c1c(NC(=O)COC(=O)Cc2ccccc2F)sc2c1CCC2
inactive: NCI-H23 lung 99.2% | NCI-H226 lung 94.4% | NCI-H322M lung 126% | HOP-62 NSCLC 115% | NCI-H460 lung 100% | HOP-92 NSCLC 89.3% | NCI-H522 lung 85.5% | A549/ATCC NSCLC 103% | 786-0 renal 97.6% | COLO 205 colon 101%

Clc1ccc(N2CCN(CCCN3CCN(c4cccc(Cl)c4)CC3)CC2)cc1
inactive: NCI-H23 lung 50.8% | NCI-H226 lung 90.5% | NCI-H322M lung 78.3% | HOP-62 NSCLC 67.7% | NCI-H460 lung 49.5% | HOP-92 NSCLC 42.7% | NCI-H522 lung 59.5% | A549/ATCC NSCLC 58.3% | 786-0 renal 62.4% | COLO 205 colon 42.3%

CCCCC(CC)COC(=O)C[N+](C)(C)CCOC(c1ccccc1)c1ccccc1 (stereo not given)
inactive: NCI-H23 lung 42% | NCI-H226 lung 54.1% | NCI-H322M lung 88.7% | HOP-62 NSCLC 60.6% | NCI-H460 lung 65.2% | A549/ATCC NSCLC 88.3% | 786-0 renal 77.7%
active: HOP-92 NSCLC -12.2% | NCI-H522 lung -24.5% | COLO 205 colon -28%

COc1cc(/C=C/C(=O)/C=C/c2ccc(-n3ccnc3C)cc2)ccc1O
inactive: NCI-H23 lung 64% | NCI-H226 lung 89.1% | NCI-H322M lung 100% | HOP-62 NSCLC 88.5% | NCI-H460 lung 81.2% | HOP-92 NSCLC 95.1% | NCI-H522 lung 81.4% | A549/ATCC NSCLC 62.1% | 786-0 renal 97.2% | COLO 205 colon 60.1%

C=CCCCCOc1ccccc1-c1cnc(OCCCCC=C)n1C
inactive: NCI-H23 lung 76% | NCI-H226 lung 92.2% | NCI-H322M lung 72% | HOP-62 NSCLC 77.2% | NCI-H460 lung 55.6% | HOP-92 NSCLC 75.2% | NCI-H522 lung 12.6% | A549/ATCC NSCLC 50.3% | 786-0 renal 107% | COLO 205 colon 46%

CC(=O)OC[C@]12CC[C@@H](C(=O)CBr)[C@@H]1[C@H]1CC[C@@H]3[C@@]4(C)CCCNC(C)(C)[C@@H]4CC[C@@]3(C)[C@]1(C)CC2
active: NCI-H23 lung -64.3% [100 µM] | NCI-H226 lung -20.3% [100 µM] | NCI-H322M lung -100% [100 µM] | HOP-62 NSCLC -86.8% [100 µM] | NCI-H460 lung -66.7% [100 µM] | HOP-92 NSCLC -76.7% [100 µM] | NCI-H522 lung -81.4% [100 µM] | A549/ATCC NSCLC -69.7% [100 µM] | 786-0 renal -74.3% [100 µM] | COLO 205 colon -59.3% [100 µM]

Cc1cc[n+](CCCCCCCCCC[n+]2ccc(C)cc2)cc1
inactive: NCI-H23 lung 68.8% | NCI-H226 lung 68.3% | NCI-H322M lung 109% | HOP-62 NSCLC 87.7% | NCI-H460 lung 98.7% | HOP-92 NSCLC 99.8% | NCI-H522 lung 91.6% | A549/ATCC NSCLC 73.3% | 786-0 renal 97.5% | COLO 205 colon 103%

CCN=Cc1c(O)c(O)c(C(C)C)c2cc(C)c(-c3c(C)cc4c(C(C)C)c(O)c(O)c(C=NCC)c4c3O)c(O)c12
active: COLO 205 colon 7.89%
inactive: NCI-H23 lung 24.9% | NCI-H226 lung 80.4% | NCI-H322M lung 48.3% | HOP-62 NSCLC 51.3% | NCI-H460 lung 26% | HOP-92 NSCLC 16.3% | NCI-H522 lung 43.3% | A549/ATCC NSCLC 27.2% | 786-0 renal 72.5%

CCC(C)[C@H](NC(=O)NC(=O)NC(=O)CI)C(=O)OC (stereo not given in full)
active: HOP-92 NSCLC -34.4% | NCI-H522 lung -86.5% | 786-0 renal -50.3%
inactive: NCI-H23 lung 82.3% | NCI-H226 lung 86.7% | NCI-H322M lung 106% | HOP-62 NSCLC 87.9% | NCI-H460 lung 95.6% | A549/ATCC NSCLC 91.9% | COLO 205 colon 10.8%

CC1(C)C(=O)/C(=C\c2ccco2)C[C@]2(C)[C@H]3CC=C4[C@@H]5C[C@](C)(C(=O)O)CC[C@]5(C)CC[C@@]4(C)[C@]3(C)CC[C@@H]12
active: NCI-H23 lung -64% [100 µM] | NCI-H226 lung -29.3% [100 µM] | NCI-H322M lung -91.9% [100 µM] | HOP-62 NSCLC -67.7% [100 µM] | NCI-H460 lung -73.5% [100 µM] | HOP-92 NSCLC -82.8% [100 µM] | NCI-H522 lung -64.4% [100 µM] | A549/ATCC NSCLC -67.6% [100 µM] | 786-0 renal -53.6% [100 µM] | COLO 205 colon -62.2% [100 µM]

Cc1cnc([C@]23CC[C@@H](C)[C@H](C)[C@H]2C2=CC[C@@H]4[C@@]5(C)Cc6c([nH]c7ccccc67)C(C)(C)[C@@H]5CC[C@@]4(C)[C@]2(C)CC3)o1
inactive: NCI-H23 lung 27.8% [100 µM] | NCI-H226 lung 59.2% [100 µM] | NCI-H322M lung 37% [100 µM] | HOP-62 NSCLC 43.8% [100 µM] | NCI-H460 lung 16.7% [100 µM] | HOP-92 NSCLC 30.5% [100 µM] | NCI-H522 lung 79.5% [100 µM] | A549/ATCC NSCLC 28.8% [100 µM] | 786-0 renal 27% [100 µM] | COLO 205 colon 43% [100 µM]
